Screens from PubChem.
ATXN viability: Viability Counterscreen for Primary qHTS for Inhibitors of ATXN expression; S2 cells (HEK-293 line with an ATXN2-luciferase reporter) viability, CellTiter-Fluor protease fluorescence, 24 h; Potency, µM (doses to about 56.7 µM), actives largely listed as cytotoxic; 400,000 compounds, 0.49% hits; AID 651635, 2014; note: nearly all actives have a fitted effect of over 40% in size
HepG2 tox: qHTS for Inhibitors of TGF-b: Cytotox Counterscreen. HepG2 CAGA-GFP viability, ATP luminescence, 18 h. Potency, µM (titrated, usually from 46.1 µM), for the others: at the highest dose activity change, negative = cytotoxicity, most hits filed as cytotoxic. 410,000 compounds, 0.76% hits. AID 588856, 2011
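CellTiter-Glo luminescence gave cytotoxicity after 18 hours at 37 degrees C. The cells were HepG2 CAGA-GFP in 1% FBS DMEM, stimulated with 500 pg/mL TGF-beta after compound addition. %Activity was normalised to no-cell wells (complete cell-killing) and DMSO (no toxicity), and curves were fitted and classified.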
ATXN2 expr inh: Primary qHTS for Inhibitors of ATXN expression; HEK-293 ATXN2-luciferase reporter, luminescence, 24 h; Potency, µM (series often up to 57 µM), for inactives: top-dose activity change, negative = inhibition, most hits filed as inhibitors; 360,000 compounds, 0.72% hits; AID 1745845, 2022; note: % is set by controls: 0 for no effect and ±100 for the full control effect; nearly all actives have a fitted effect of over 55% in size
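ATXN2-luciferase reporter cells (luciferase flanked by upstream and downstream ATXN2 gene portions) were treated 24 h at 37 °C with compounds at up to 57 uM. SteadyGlo luminescence gave expression; GF-AFC fluorescence gave viability.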
HT1080-NT tox: qHTS for induction of synthetic lethality in tumor cells producing 2HG: qHTS for the HT-1080-NT fibrosarcoma cell line; HT-1080-NT fibrosarcoma viability, CellTiter-Glo ATP luminescence, 48 h; Potency, µM (series often up to 46.1 µM), without a hit: at the top dose activity, negative = less viability, actives largely listed as cytotoxic; 360,000 compounds, 1.6% hits; AID 686970, 2013;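 note: NT is the 2HG producing partner of a matched IDH1 knockdown line; 0% = DMSO-treated cells and -100% = media-only wells without cells; nearly all actives have a fitted effect of over 55% in size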
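HT-1080-NT fibrosarcoma cells (2HG-overproducing), 750 cells/well in RPMI with 5% FBS, dosed after 2 h and incubated 48 h at 37C. CellTiter-Glo luminescence normalized to DMSO and no-cell wells; concentration-response curves fitted and classed.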
HT1080 IDH1KD tx: qHTS for induction of synthetic lethality in tumor cells producing 2HG: qHTS for the HT-1080-IDH1KD cell line. 360,000 compounds, 2% hits. Potency, µM (doses to about 46.1 µM), for inactives: at the top dose activity, negative = toxicity, actives largely listed as cytotoxic. HT-1080 IDH1 knockdown viability, ATP luminescence, 48 h;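 note: 0% = DMSO wells and -100% = cell-free medium wells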
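Viability of IDH1-knockdown HT-1080 fibrosarcoma cells was assessed by CellTiter-Glo after 48 h at 37 °C with titrated compound; concentration-effect curves were classified by fit quality and response size.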
TGFb inhibitor: qHTS for Inhibitors of TGF-b | Potency, µM (titrated, usually from 46.1 µM), inactives show at the highest dose activity, negative = inhibition, actives largely listed as inhibitors | HepG2 CAGA-GFP TGF-b/SMAD3 reporter, GFP fluorescence, 18 h; TGF-beta stimulated, 500 pg/mL final | 410,000 compounds, 1.2% hits | AID 588855, 2011; note: % is set by controls: 0 for no effect and ±100 for the full control effect; nearly all actives have a fitted effect of over 65% in size
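HEPG2 CAGA-GFP, 1000 cells/well; 2 h settle, 37 C; cpd via pin tool; TGF-b 500 pg/mL final; 18 h, 37 C; GFP imaging ex488/em500-530; %Activity normalised to -TGF-b and +DMSO controls; CRC fit, curve class.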
* marks the source's active call; other numbers are inactive results. This is a sample that favours compounds with a hit; in the whole collection about 3.9% have one here. Calls come from the whole dose curve; as a rule, active = well fitted curve in the direction sought with a large enough effect; inconclusive = small, poorly fitted or top-dose-only effect, or another doubt; inactive = no such curve, though single readings can be large; an effect the other way counts as inactive or inconclusive. Potency is the fitted concentration of half-maximal effect.

Results for CC(C)c1ccc(-n2c(-c3ccccc3)c[n+]3c2CCc2ccccc2-3)cc1 ?
ATXN viability: inconclusive; HepG2 tox: -21.9%; ATXN2 expr inh: inconclusive; HT1080-NT tox: 8.2µM*; HT1080 IDH1KD tx: 7.31µM*; TGFb inhibitor: inconclusive

How did COc1ccc(CN2CCOc3ccc(CN4CCC(O)CC4)cc3C2)c(OC)c1OC do in these assays?
ATXN viability: inactive

How did O=C(Nc1ccccc1-c1nc2ccccc2s1)c1ccc(F)cc1 do in these assays?
ATXN viability: inconclusive; HepG2 tox: -4.7%; ATXN2 expr inh: -2.7%; TGFb inhibitor: 26.6%

Results for COc1ccccc1-n1c(-c2ccccc2)c[nH]c1=S ?
ATXN viability: inconclusive; HepG2 tox: -9.9%; ATXN2 expr inh: -20.8%; HT1080-NT tox: 0.3%; HT1080 IDH1KD tx: 1.2%; TGFb inhibitor: -8.0%

How did O=C(NCCN1CCOCC1)c1ccc(Cl)c(Cl)c1 do in these assays?
ATXN viability: inactive; HepG2 tox: 8.1%; ATXN2 expr inh: -13.0%; HT1080-NT tox: 16.6%; HT1080 IDH1KD tx: 28.0%; TGFb inhibitor: -0.2%

How did CCc1nn(CC(=O)N2CCN(c3cccc(C)c3)C(C)C2)c(=O)c2cc3sccc3n12 (configuration not stated) do in these assays?
HepG2 tox: -8.2%; TGFb inhibitor: -31.0%

How did OC(C#Cc1ccccn1)c1cccs1 (configuration not stated) do in these assays?
ATXN viability: inconclusive; HepG2 tox: 10µM*; ATXN2 expr inh: inconclusive; HT1080-NT tox: inconclusive; HT1080 IDH1KD tx: inconclusive; TGFb inhibitor: 15.8µM*

What do the screens show for `CC1c2cc3c(cc2CCN1C(=O)c1cccc(Cl)c1)OCCCO3` (configuration not stated)?
ATXN viability: inactive; HepG2 tox: -26.7%; HT1080-NT tox: 20.6µM*; HT1080 IDH1KD tx: inconclusive; TGFb inhibitor: inconclusive

Results for CC(C)(C)OC(=O)N1CCC(c2c(C(=O)Nc3ccc4c(c3)OCO4)cnn2-c2ccc(F)cc2F)CC1 ?
HepG2 tox: -23.7%; TGFb inhibitor: 0.0%

How did COc1cc2c(cc1OC)C(C)N(C(=O)c1c(-c3ccccc3)noc1C)CC2 (configuration not stated) do in these assays?
ATXN viability: inactive; HepG2 tox: -17.6%; HT1080-NT tox: inconclusive; HT1080 IDH1KD tx: 23.1µM*; TGFb inhibitor: -7.7%

How did O=C(CN1C(=O)COc2ccc(S(=O)(=O)NC3CCCC3)cc21)Nc1ccc(F)c(Cl)c1 do in these assays?
ATXN viability: inconclusive; HepG2 tox: -49.3%; ATXN2 expr inh: -3.0%; TGFb inhibitor: 12.6µM*

What do the screens show for `COc1cc(NC(=O)CCl)ccc(=O)c1`?
ATXN viability: inconclusive; HepG2 tox: 0.708µM*; HT1080-NT tox: 20.6µM*; HT1080 IDH1KD tx: 23.1µM*; TGFb inhibitor: inconclusive

How did CCCCCCN1CCN(C2CN(Cc3cn(Cc4ccc(C)cc4)nn3)S(=O)(=O)C2)CC1 (configuration not stated) do in these assays?
ATXN viability: inactive; ATXN2 expr inh: -13.7%; HT1080-NT tox: -21.2%; HT1080 IDH1KD tx: 23.1µM*

How did Cc1ccc(S(=O)(=O)N(CC(O)Cn2c3ccccc3c3ccccc32)c2cccc(C(=O)N(C)C)c2)cc1 (configuration not stated) do in these assays?
ATXN viability: inconclusive; HepG2 tox: -24.3%; ATXN2 expr inh: inconclusive; TGFb inhibitor: inconclusive
